HT1080-NT tox: kills 2HG-producing HT-1080-NT fibrosarcoma cells. HT-1080-NT fibrosarcoma viability, CellTiter-Glo ATP luminescence, 48 h. Potency, µM (doses to about 46.1 µM), for inactives: at the top dose activity, negative = less viability, most hits filed as cytotoxic. 360,000 compounds, 1.6% hits. AID 686970;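 further: NT is the 2HG producing partner of a matched IDH1 knockdown line; 0% = DMSO-treated cells and -100% = media-only wells without cells; nearly all actives have a fitted effect of over 55% in size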
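Toxicity toward the 2HG-producing NT line was scored as %Activity, normalised to DMSO and no-cell wells, from CellTiter-Glo luminescence after 48 hours' treatment.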
DT40 TDP1 CPT: growth inhibition of DT40 Tdp1-/-;hTDP1 cells with camptothecin (screen for TDP1 inhibitors) | chicken DT40 Tdp1-/-;hTDP1 cells + 20 nM CPT, ATP luminescence, 48 h | Potency, µM (top dose mostly 46.2 µM), without a hit: at the top dose activity change, negative = growth inhibition, usual class: inhibitors | 420,000 compounds, 12% hits | AID 686979; further: on the % scale 0 is the no-effect control and ±100 the full control effect; nearly all actives have a fitted effect of over 55% in size
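Chicken DT40 Tdp1-/- cells complemented with human TDP1, 400 cells/well, exposed to compounds plus 20 nM camptothecin for at least 48 h at 37 C; viability read as ATP content by CellTiter-Glo luminescence.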
HepG2 tox: counter-screen for TGF-b inhibitors: cytotoxicity in HepG2 cells | HepG2 CAGA-GFP viability, ATP luminescence, 18 h | Potency, µM (highest dose often 46.1 µM), without a hit: at the highest dose activity change, negative = cytotoxicity, usual class: cytotoxic | 410,000 compounds, 0.76% hits
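CellTiter-Glo luminescence gave cytotoxicity after 18 hours at 37 degrees C. The cells were HepG2 CAGA-GFP in 1% FBS DMEM, stimulated with 500 pg/mL TGF-beta after compound addition. %Activity was normalised to no-cell wells (complete cell-killing) and DMSO (no toxicity), and curves were fitted and classified.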
TGFb SMAD3 inh: blocks TGF-b signaling | HepG2 CAGA-GFP TGF-b/SMAD3 reporter, GFP fluorescence, 18 h; TGF-beta stimulated, 500 pg/mL final | Potency, µM (highest dose often 46.1 µM), for inactives: top-dose activity, negative = inhibition, most hits filed as inhibitors | 410,000 compounds, 1.2% hits | AID 588855; further: on the % scale 0 is the no-effect control and ±100 the full control effect; nearly all actives have a fitted effect of over 65% in size
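Per well, imaged GFP fluorescence of HEPG2 CAGA-GFP cells gives the signal; cells get compound, then TGF-beta (500 pg/mL final), 18 h at 37 degrees C; %Activity versus -TGF-beta and +DMSO controls.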
TDP1 cell noCPT: qHTS for Inhibitors of human tyrosyl-DNA phosphodiesterase 1 (TDP1): qHTS in cells in absence of CPT. Potency, µM (top dose mostly 46.2 µM), inactives show at the highest dose activity change, negative = growth inhibition, actives largely listed as inhibitors. DT40 Tdp1-/- hTDP1 cells, no CPT, ATP luminescence, 48 h. 420,000 compounds, 15% hits; further: on the % scale 0 is the no-effect control and ±100 the full control effect; nearly all actives have a fitted effect of over 55% in size
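Luminescent ATP content (CellTiter-Glo) served as the growth readout. Knockout chicken DT40 cells expressing human TDP1 were exposed to compounds without camptothecin for a minimum 48 hr at 37 °C.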
HT1080 IDH1KD tx: HT-1080 IDH1 knockdown cell toxicity (counter line). HT-1080 IDH1 knockdown viability, ATP luminescence, 48 h. Potency, µM (highest dose often 46.1 µM), without a hit: top-dose activity, negative = toxicity, actives largely listed as cytotoxic. 360,000 compounds, 2% hits. AID 686971;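 further: 0% = DMSO wells and -100% = cell-free medium wells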
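Cytotoxicity counter-line: IDH1KD HT-1080, 48 h, CellTiter-Glo. Curves classed by r2, magnitude and activity.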
* hit, by the source's call; ? = inconclusive; . = not tested or not shown; [ ] = remark or other dose. Hits are enriched below; roughly 17% of the tested compounds scored in any of these assays. The call rests on the fitted dose curve; in most records, active means well fitted curve in the direction sought with a large enough effect; inconclusive means small, poorly fitted or top-dose-only effect, or another doubt; inactive means no such curve, though single readings can be large; an effect the other way counts as inactive or inconclusive. Potency means the concentration at half of the fitted maximal effect.

SMILES	HT1080-NT tox	DT40 TDP1 CPT	HepG2 tox	TGFb SMAD3 inh	TDP1 cell noCPT	HT1080 IDH1KD tx
Cc1ccccc1S(=O)(=O)NC(=O)C1(C)CCN1C(=O)C1(c2ccccc2)CC1 (stereo not drawn)	5.3%	3.7%	4.4%	-2.1%	-0.4%	21.9%
CS(=O)(=O)N1CCN(c2ccccc2NC(=O)c2cc3ccccc3o2)CC1	-24.9%	-29.1%	-3.3%	-5.5%	14.6µM*	-10.2%
Cc1nn(Cc2ccccc2Cl)c2sc(C(=O)Nc3nccs3)cc12	-29.3%	-19.2%	2.7%	0.3%	?	-21.7%
Cc1ccc(CNC(=O)CCc2c(C)c3cc4c(C)coc4cc3oc2=O)cc1	.	16.4µM*	-27.1%	-26.6%	?	.
CNCCCC1Sc2ccccc2Oc2ccccc21 (stereo not drawn)	?	?	-66.6%	8.5%	14.6µM*	?
Cc1ccc(O)c(CNc2nc3ccccc3n2C(C)C)c1	-9.8%	?	-36.7%	?	?	-4.4%
O=C(NNC(=O)c1ccccc1-n1cccc1)c1cccnc1	3.1%	-4.3%	-3.2%	15.6%	-23.1%	3.5%
O=[N+]([O-])C(/C=C(\Cl)[N+](=O)[O-])=C1N(Cc2ccc(Cl)nc2)CCN1Cc1ccc(Cl)nc1	?	?	20µM*	?	?	?
COc1ccc(/C=N/NC(=O)c2nnn(-c3nonc3N)c2CN(C)c2ccccc2)cc1	-17.6%	?	-13.8%	12.0%	?	-0.3%
COC(=O)c1ccc2c(=O)n(CCCCCC(=O)N3CCN(c4ccc(OC)cc4)CC3)c(=O)[nH]c2c1	.	?	5.0%	29.5%	?	.
NC(=O)Cn1nc([N+](=O)[O-])nc1Oc1ccccc1F	19.7%	0.2%	-13.6%	-10.4%	1.5%	4.8%
Cn1c(=O)n(Cc2ccccc2)c(=O)c2c1nc1n2CCCN1Cc1ccccc1	8.3%	?	43.0%	-0.1%	?	13.8%
O=C(Cn1cnc2c(oc3ccccc32)c1=O)Nc1ccc(F)cc1F	.	-15.6%	-0.8%	-5.3%	-14.6%	.
CCN(CC)C(=S)SCC(=O)c1ccc(Br)cc1	-0.9%	-3.7%	-4.3%	-3.7%	23.1µM*	0.0%
CCOC(=O)[C@]12CCC=C1N(Cc1ccccc1)C(=O)[C@H](CC(=O)NCc1cccs1)C2	8.6%	?	.	.	23.1µM*	2.1%
COc1ccc(C(=O)CSc2nnc(Cn3cnc4ccccc43)o2)cc1	-20.2%	8.2µM*	2.6%	-5.5%	16.4µM*	-7.0%
O=C(NC1CC1)c1ccc(CSCc2cccc(F)c2)o1	10.9%	?	-1.8%	-1.7%	?	-6.0%
CCc1nc2c(OCc3ccc(F)c(F)c3)cccn2c1N(C)C(=O)c1cccs1	-1.3%	?	-10.1%	-14.2%	23.1µM*	-4.1%
OC[C@@H]1CN(Cc2ccc3c(c2)OCO3)C[C@H](n2cnc3c(N4CCOCC4)ncnc32)O1	5.7%	-14.9%	-10.1%	-18.0%	-7.1%	14.8%
COC(=O)c1ccc(NC(=O)NC(C)c2c(-n3cccc3)sc(C)c2C)cc1 (stereo not drawn)	.	?	-70.2%	.	?	.
Cc1c(Cl)cccc1NC(=O)CN1C(=O)COc2ccc(S(=O)(=O)N3CCCCCC3)cc21	.	16.4µM*	1.0%	3.2%	?	.
CCn1ncc(C2=NOC(C(=O)Nc3cccc(O)c3)C2)c1C (stereo not drawn)	2.1%	-18.6%	-6.6%	4.6%	-16.1%	11.0%
CC(=O)c1c(OC(=O)c2ccccc2Br)ccc2c(C)cc(=O)oc12	7.7%	-24.6%	7.9%	-0.1%	-24.6%	9.7%

Assay outcomes deposited in PubChem BioAssay by National Center for Advancing Translational Sciences (NCATS).
